Measurements from PubChem BioAssay (NCI).
Several values for one entry are separate records, joined by “and”; a condition that tells them apart may be missing. Equal values may be shown once. About 83,000 compounds went through this panel and 20% of them were active in at least one assay; those are over-represented in the sample as a whole.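 Negative percent growth values reflect cell death: -40 means 40% of the cells present at the start died, and -100 means all died.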 Activity calls are given as the source filed them.

The compounds below were run on KM12 colon (assay: NCI-60 one-dose screen, 48 h (100 = growth as untreated, 0 = no growth, -100 = all killed)). Conditions: 10 µM.
Procedure: Growth inhibition of the KM12 human tumor cell line is measured as a screen for anti-cancer activity. Cells are grown in 96 well plates and exposed to the test compound for 48 hours. Compounds are tested at a single concentration, which is 10^-5 M for most compounds. The reported endpoint is percent growth (GI% or GIPRCNT), where numbers from 0 - 100% represent growth inhibition, and numbers from -100% - 0 represent cell death. For example, a value of 40 represents 60% growth inhibition. A value of 0 means no net growth occurred over the course of the experiment. A value of -40 indicates 40% of cells at the beginning of the experiment died by the end of the experiment. A value of -100 means all cells are dead at the end of the experiment.
NCI-60 Human Tumor Cell Lines Screen was performed using the standard one-dose NCI protocol, which is described in more detail at https://dtp.cancer.gov/discovery_development/nci-60/default.htm.
Compounds with GIPRCNT values below 10 were considered active. Activity score was based on GIPRCNT using the following formula: […]
Score is 0 for GIPRCNT values of 100 or above, 50 for GIPRCNT values of 0, and 100 for GIPRCNT values of -100.
For CN(C)C(=O)c1ccc(SC(=S)NCc2ccccc2)cc1, the growth was 102% (inactive). For O=C(Nc1c(Cl)cccc1Cl)Oc1cccc2cccnc12, the growth was 47% (inactive). For COc1ccc(-c2cscc2N)cc1, the growth was 69.6% (inactive).

Same assay, conditions: 10 µM unless noted
In the case of C[n+]1c(/C=C/c2ccc([N+](=O)[O-])cc2)ccc2ccccc21, the growth is reported as 80.8% (inactive). For CN(C)CCOc1ccc2c(c1)C(=O)/C(=C\c1ncc([N+](=O)[O-])n1C)C2, the growth was -68% (active). For O=C(Oc1cccc2cccnc12)c1ccccc1, the growth was 101% (inactive) and 104% (inactive). With CN(C)C(=O)SC1=C(c2c(Cl)cccc2Cl)C(=O)c2ccccc21 the growth was 99.4% (inactive). For C1=C(c2ccccc2)C(c2ccc(OCCN3CCCCC3)cc2)Oc2ccccc21 (stereo not given), the growth was 46.4% (inactive). O=C(O)c1ccc2c3c(ncnc13)-c1ccccc1C2=O was tested, and the growth was 46.5% (inactive). COc1cc(/C=C/C(C)=O)ccc1O was tested, and the growth was 90% (inactive) and 92.7% (inactive). Oc1c(Br)cc(Cl)cc1C(c1cc(Cl)cc(Br)c1O)C(Cl)(Cl)Cl was tested, and the growth was 13% (inactive). For O=C1NC(=O)/C(=C/C=C/c2ccccc2)S1, the growth was 38% (inactive). In the case of N#Cc1ccc([N+](=O)[O-])o1, the growth is reported as 102% (inactive). O=C1c2ccccc2C(=O)c2sc(Nc3cccc(Cl)c3)nc21 was tested, and the growth was 24.6% (inactive). Cc1cc(N)c2ccccc2[n+]1CCCCCCCCCC[n+]1c(C)cc(N)c2ccccc21 was tested, and the growth was -48.4% (active) and 6.86% (active). With O=C(/C=C\c1cc(Br)ccc1O)/C=C/c1cc(Br)ccc1O the growth was -71.5% (active). In the case of CCCCCCCCCCCCCCCCCCOP(=O)([O-])OC1CC[N+](C)(C)CC1, the growth is reported as -44.2% (active) and -95.1% (active). O=C(CC1(O)C(=O)Nc2c(Cl)ccc(Cl)c21)c1ccc(Cl)cc1Cl (stereo not given) was tested, and the growth was 102% (inactive). CCN(CC)CCOc1ccc(-c2nc3cc(Cl)ccc3s2)cc1 was tested, and the growth was -99.2% (active). In the case of Cc1ccc(NS(=O)(=O)c2ccc(C)cc2)cc1, the growth is reported as 91.2% (inactive) and 89.2% (inactive). With CCCCCCCCCCCCCCCCN(CC)CC the growth was -57% (active). Cc1ccc(N=C=C(c2ccccc2)c2ccccc2)cc1 was tested, and the growth was 95% (inactive). In the case of O=C1OCc2cccc3cccc1c23, the growth is reported as 104% (inactive). For CCC(CCCN(CC)CCc1ccccc1)OC(=O)c1cc(OC)c(OC)c(OC)c1 (stereo not given), the growth was 96.6% (inactive). With N#CSCC(=O)c1ccc(Cl)cc1 the growth was 14.7% (inactive). With O=C(Nc1ccc(F)cc1)ON=C1CCCCC1 the growth was 92.9% [100 µM] (inactive). For S=C(N/N=C/c1ccccn1)Nc1ccccn1, the growth was 29.7% (inactive). CC(=O)C(=Cc1ccc(C=C(C(C)=O)C(C)=O)cc1)C(C)=O was tested, and the growth was -43.7% (active). For COC(=O)Nc1nc2ccc(C(=O)c3ccccc3)cc2[nH]1, the growth was 11.2% (inactive) and -7.2% (active) and 3.76% (active). With CC(=Nc1ccc(N(C)C)cc1)c1ccccc1 the growth was 42.6% (inactive). CNc1ccc2c(c1)c1ccccc1n2C was tested, and the growth was 104% (inactive). Cc1ccnc2c1ccc1c(C)ccnc12 was tested, and the growth was 24.2% (inactive). For Cc1cc(C(C)(CC(C)C)c2ccc(O)c(C)c2)ccc1O, the growth was 107% (inactive). CCOC(=O)c1c(C)[nH]c(CO)c1C was tested, and the growth was 94.2% (inactive). In the case of N#CSCc1ccc(CSC#N)c(Cl)c1, the growth is reported as 69.3% (inactive). With C=C(Cl)C(=NC(C)(C)C)Nc1ccccc1C the growth was 80.9% (inactive). In the case of CC(C)(C)CC(C)(C)c1ccc(OCCSC(=N)N)cc1, the growth is reported as 32.8% (inactive).

Same assay, conditions: 100 µM
In the case of CN(C)C(=O)c1ccc(SC(=S)NCc2ccccc2)cc1, the growth is reported as 25.5% (inactive). For O=C(Nc1c(Cl)cccc1Cl)Oc1cccc2cccnc12, the growth was 5.56% (active). With COc1ccc(-c2cscc2N)cc1 the growth was 21.1% (inactive).
